Measurements published in PubChem BioAssay AID1159580 (chemical genetic matrix, 2015).
Several values for one entry are separate records, joined by “and”; a condition that tells them apart may be missing. Identical values can stand only once. In all, about 5,500 compounds went through this assay and about 2,000 (36%) were called active. Roughly 18% stayed inconclusive and do not appear here. No stated cut-off is given here; in the data, active means normalized growth mostly below about 0.91 (no sharp cut-off); inconclusive means no clear call, values can overlap the other calls; inactive means mostly above about 0.92. This is one part of the list.

Assay: chemical genetic growth profiling, strain panel (AID 1159580);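 further: tested at 20 µM; growth read once vehicle control cultures reached saturation at 30 °C; 1 = growth at the plate median or of vehicle wells; lower values mean less growth of the strain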
Conditions: S. cerevisiae deletion strains, growth OD

Measured: normalized growth

C[C@@H]1O[C@@H](O[C@H]2CC[C@]3(C=O)C4CC[C@]5(C)[C@@H](C6=CC(=O)OC6)CC[C@]5(O)C4CC[C@]3(O)C2)[C@H](O)[C@H](O)[C@H]1O (stereo not given in full)
inactive: locus YAL021C, strain ccr4, hits give low values 1.02 | locus YAL026C, strain drs2, hits give low values 0.997 | locus YAL030W, strain snc1, hits give low values 0.998 | locus YBL061C, strain skt5, hits give low values 0.991 | locus YBR009C, strain hhf1, hits give low values 0.979 | locus YBR021W, strain FUR4, hits give low values 1.05 | locus YBR023C, strain chs3, hits give low values 0.999 | locus YBR171W, strain sec66, hits give low values 0.992 | locus YBR229C, strain ROT2, hits give low values 0.962 | locus YBR231C, strain swc5, hits give low values 0.987 | locus YBR279W, strain paf1, hits give low values 1 | locus YCL011C, strain gbp2, hits give low values 0.999 | locus YCL016C, strain dcc1, hits give low values 0.996 | locus YCL029C, strain bik1, hits give low values 0.985 | locus YCL061C, strain MRC1, hits give low values 1 | locus YCL069W, strain vba3, hits give low values 1.01 | locus YCR088W, strain abp1, hits give low values 0.997 | locus YDL005C, strain med2, hits give low values 0.999 | locus YDL035C, strain GPR1, hits give low values 0.999 | locus YDL040C, strain nat1, hits give low values 0.978 | locus YDL074C, strain BRE1, hits give low values 1.05 | locus YDL101C, strain DUN1, hits give low values 0.976 | locus YDL134C, strain PPH21, hits give low values 0.989 | locus YDL185W, strain tfp1, hits give low values 0.987 | locus YDL192W, strain arf1, hits give low values 0.99 | locus YDR001C, strain nth1, hits give low values 1 | locus YDR069C, strain doa4, hits give low values 0.984 | locus YDR101C, strain arx1, hits give low values 1.02 | locus YDR137W, strain rgp1, hits give low values 1.01 | locus YDR150W, strain NUM1, hits give low values 0.995 | locus YDR159W, strain sac3, hits give low values 0.95 | locus YDR162C, strain NBP2, hits give low values 0.934 | locus YDR195W, strain ref2 0.927 | locus YDR297W, strain sur2, hits give low values 0.996 | locus YDR318W, strain mcm21, hits give low values 0.979 | locus YDR334W, strain swr1, hits give low values 0.998 | locus YDR335W, strain msn5, hits give low values 1 | locus YDR388W, hits give low values 0.999 | locus YDR392W, strain spt3, hits give low values 0.88 | locus YDR502C, strain sam2, hits give low values 0.982 | locus YEL003W, strain gim4, hits give low values 0.999 | locus YEL037C, strain rad23, hits give low values 1.01 | locus YEL061C, strain CIN8 (second series), hits give low values 1 | locus YEL061C, strain CIN8, hits give low values 0.996 | locus YER015W, strain faa2, hits give low values 0.992 | locus YER016W, strain bim1, hits give low values 0.99 | locus YER110C, hits give low values 0.985 | locus YER111C, strain swi4, hits give low values 0.988 | locus YER155C, strain BEM2 (second series), hits give low values 0.978 | locus YER155C, strain BEM2, hits give low values 1.01 | locus YER167W, strain BCK2, hits give low values 0.999 | locus YFR010W, strain ubp6, hits give low values 0.999 | locus YGL078C, strain dbp3, hits give low values 0.989 | locus YGL086W, strain mad1, hits give low values 1.04 | locus YGL167C, strain pmr1, hits give low values 0.982 | locus YGL173C, strain kem1, hits give low values 0.99 | locus YGL227W, strain vid30, hits give low values 0.99 | locus YGL240W, strain doc1, hits give low values 0.969 | locus YGL248W, strain PDE1, hits give low values 0.976 | locus YGL253W, strain hxk2, hits give low values 0.992 | locus YGR078C, strain PAC10, hits give low values 0.974 | locus YGR135W, strain pre9, hits give low values 0.966 | locus YGR229C, strain SMI1, hits give low values 0.987 | locus YGR252W, strain gcn5, hits give low values 0.953 | locus YHR013C, strain ard1, hits give low values 0.954 | locus YHR027C, strain rpn1, hits give low values 0.996 | locus YHR030C, strain SLT2, hits give low values 1.01 and 0.997 | locus YHR079C, strain IRE1 (second series), hits give low values 1.01 | locus YHR079C, strain IRE1, hits give low values 0.992 | locus YHR094C, strain hxt1, hits give low values 0.986 | locus YHR129C, strain ARP1, hits give low values 1 | locus YHR142W, strain chs7, hits give low values 1.03 | locus YHR200W, strain rpn10, hits give low values 1 | locus YIL066C, strain RNR3, hits give low values 0.984 | locus YIL073C, strain SPO22, hits give low values 1.02 | locus YIL125W, strain kgd1, hits give low values 0.988 | locus YIR030C, strain dcg1, hits give low values 0.995 | locus YJL092W, strain hpr5, hits give low values 1 | locus YJL095W, strain BCK1 (second series), hits give low values 0.998 | locus YJL095W, strain BCK1, hits give low values 0.965 and 0.985 | locus YJL115W, strain asf1, hits give low values 0.999 | locus YJL129C, strain trk1, hits give low values 1.01 | locus YJL134W, strain LCB3, hits give low values 0.994 | locus YJL154C, strain vps35, hits give low values 1.01 | locus YJL164C, strain tpk1, hits give low values 1.01 | locus YJL166W, strain qcr8, hits give low values 0.99 | locus YJL168C, strain set2, hits give low values 0.99 | locus YJL187C, strain SWE1 (second series), hits give low values 0.97 | locus YJL187C, strain SWE1, hits give low values 1 | locus YJR043C, strain POL32, hits give low values 0.99
